From PubChem BioAssay
PINK1 expr mod – PINK1 expression modulation; PINK1 immunofluorescence, high-content cytometry, 24 h; hit rate 0.2% among 410,000; Potency, µM (doses to about 76.6 µM), without a hit: top-dose activation (PINK1 increase), usual class: activators; AID 624263; active = well fitted activation curve with a large enough effect; inconclusive = small, poorly fitted or top-dose-only effect; cell line not stated here; note: % of control where 0% means no effect; nearly all actives have a fitted effect of over 65% in size
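Compound titrations (5 concentrations, 24 h) on a stable cell line; DMSO and CCCP controls. Endpoint: fixed-cell PINK1 immunofluorescence with mitochondrial, cell and nuclear markers, scanned by microplate cytometer.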
KB-V1 cytotox – KB-V1 MDR subline cytotoxicity. KB-V1 MDR cells viability, CellTiter-Glo, 72 h. hit rate 3.4% among 400,000. Potency, µM (top dose mostly 46.1 µM), most hits filed as cytotoxic; note: % is set by controls: 0 for no effect and ±100 for the full control effect; nearly all actives have a fitted effect of over 60% in size
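In this primary screen, KB-V1 cells overexpressing P-gp are incubated with library compounds (lowest to highest concentration) for 72 h at 37 degrees C before a luminescent ATP viability read.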
KB-3-1 tox – kills parental KB-3-1 adenocarcinoma cells | KB-3-1 viability, CellTiter-Glo ATP luminescence, 72 h | Potency, µM (series often up to 46.1 µM), hits mostly cytotoxic | hit rate 1.4% among 400,000 | AID 1347075; note: % is set by controls: 0 for no effect and ±100 for the full control effect; nearly all actives have a fitted effect of over 60% in size
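Screening of KB-3-1 cells (DMEM, 10% FBS, phenol-red free) ran from lowest to highest compound concentration; after 72 h at 37 °C viability was read luminescently and curves fitted.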
SW480 rerep – inducers of DNA re-replication in SW480 colon cancer cells; SW480 DNA re-replication, Hoechst DNA content imaging, 48 h; Potency, µM (titrated, usually from 46.1 µM), inactives show at the top dose re-replication activation, actives largely listed as activators; hit rate 1.8% among 340,000; AID 624297; note: % of control where 0% means no effect; nearly all actives have a fitted effect of over 55% in size
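Cells (250 per well) received 23 nL compound or DMSO by pin tool and were kept 48 hr at 37 C, 5% CO2. Nuclei were then stained with Hoechst for 40 min and scanned for DNA content.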
MCF10A rereplic – induces DNA re-replication in MCF 10a normal breast cells; MCF 10A DNA re-replication, Hoechst nuclear intensity, 48 h; Potency, µM (highest dose often 46.1 µM), inactives show at the highest dose activity, positive = re-replication, most hits filed as activators; hit rate 2.9% among 350,000; AID 624296; note: % of control where 0% means no effect; nearly all actives have a fitted effect of over 50% in size
The depositor's hits bear a star; [ ] = dose if it differs, or a comment. The list is not random: actives were taken first. Their share in the collection is about 6.7%. Unless noted, calls come from the whole dose curve; as a rule, active = well fitted curve in the direction sought with a large enough effect; inconclusive = small, poorly fitted or top-dose-only effect, or another doubt; inactive = no such curve, though single readings can be large; an effect the other way counts as inactive or inconclusive. Potency is the fitted concentration of half-maximal effect.

For COC(=O)C1=CN(c2ccc(Oc3ccccc3)cc2)C(N)=C(C#N)C1c1ccccc1 (stereo not drawn) the results were KB-V1 cytotox inconclusive and KB-3-1 tox inactive.
O=C(CSc1nc(-c2ccccc2)c2ccccc2n1)Nc1ccc(F)cc1 was read as PINK1 expr mod 2%.
Screening CC(=O)Nc1ccc(CC(=O)NCCC(c2ccccc2)c2ccccc2)cc1 returned PINK1 expr mod 7%, KB-V1 cytotox inactive, KB-3-1 tox inactive, SW480 rerep 21µM* and MCF10A rereplic inconclusive.
COc1ccc(NC(=O)Cn2nnc(C(=O)NCc3cccs3)c2N)cc1 was read as PINK1 expr mod 7%, KB-V1 cytotox inactive, KB-3-1 tox inactive, SW480 rerep 5% and MCF10A rereplic -1%.
O=C(Cc1nnc(NC(=O)c2cccc([N+](=O)[O-])c2)s1)NCc1ccccc1 was read as PINK1 expr mod 1%, KB-V1 cytotox inactive, KB-3-1 tox inactive, SW480 rerep -9% and MCF10A rereplic -2%.
COc1ccc(C(=O)Nc2nnc(S(=O)(=O)N(CC(C)C)c3ccc(C)cc3)s2)cc1OC was read as PINK1 expr mod 0%.
`Cc1cc(SCC(=O)c2cccs2)n2nc(C)c(-c3ccccc3)c2n1` gave PINK1 expr mod 3%, KB-V1 cytotox 21µM*, KB-3-1 tox inactive, SW480 rerep inconclusive and MCF10A rereplic inconclusive.
`O=C(NC1CCCC1)c1ccccc1-c1ccccc1` gave PINK1 expr mod 1%, KB-V1 cytotox 15µM*, KB-3-1 tox inactive, SW480 rerep 0% and MCF10A rereplic -32%.
Screening Cc1nc(Nc2ncc(C(=O)Nc3c(C)cccc3Cl)s2)cc(N2CCN(CCO)CC2)n1 returned PINK1 expr mod 0%, KB-V1 cytotox inactive, KB-3-1 tox inconclusive, SW480 rerep 17µM* and MCF10A rereplic 19µM*.
Screening COC(=O)C1CCN(C(=O)COC(=O)/C=C/c2ccc(O)c(OC)c2)CC1 returned PINK1 expr mod 1%, KB-V1 cytotox inactive, KB-3-1 tox inconclusive, SW480 rerep -10% and MCF10A rereplic 8%.
Screening COc1ccc(CN2CC[C@H]3C=CC[C@@H](C(=O)NCc4cccnc4)[C@H]3C2=O)cc1OC returned KB-V1 cytotox inactive and KB-3-1 tox inactive.
Cc1cc(=O)[nH]c(N=N/C(=N/Nc2ccccc2C)c2ccccc2)n1 was read as PINK1 expr mod 2%, KB-V1 cytotox inactive, KB-3-1 tox 4.6µM*, SW480 rerep 5.2µM* and MCF10A rereplic 19%.
`CCCCn1cc(C(=O)c2cc(Br)ccc2O)cc(C#N)c1=O` gave PINK1 expr mod 18µM*, KB-V1 cytotox inconclusive, KB-3-1 tox inconclusive, SW480 rerep 0% and MCF10A rereplic inconclusive.
For Cc1cc(C)c(C#N)c(SCc2ccccc2[N+](=O)[O-])n1 the results were PINK1 expr mod 5%, KB-V1 cytotox 23µM*, KB-3-1 tox inactive, SW480 rerep 1% and MCF10A rereplic 13%.
For CCOc1ccc(C(=O)NC2C(=O)N3C(C(=O)O)=C(COC(C)=O)CSC23)cc1OCC (stereo not drawn) the results were PINK1 expr mod 1%, KB-V1 cytotox inactive, KB-3-1 tox inactive, SW480 rerep -9% and MCF10A rereplic 16µM*.
Screening COc1ccc(/C=C2\SC(=O)N(CCNC(=O)C3CCN(S(=O)(=O)c4cccs4)CC3)C2=O)cc1 returned PINK1 expr mod 5%, KB-V1 cytotox 15µM*, KB-3-1 tox inactive, SW480 rerep -15% and MCF10A rereplic -7%.
For Cc1cccn2c(=O)nc(SCC(=O)NC3CCCC3)nc12 the results were PINK1 expr mod 0%, KB-V1 cytotox inactive, KB-3-1 tox inactive, SW480 rerep 18µM* and MCF10A rereplic 0%.
For CN(C)/C=N/C(=S)Nc1ccc(Cl)cc1 the results were PINK1 expr mod 0%, KB-V1 cytotox inactive, KB-3-1 tox inactive, SW480 rerep -6% and MCF10A rereplic 0%.
`Cc1ccc2c(c1)CN(CCNC(=O)C(C)Oc1ccccc1)CC(C)O2` (stereo not drawn) gave PINK1 expr mod -1%.
Screening COc1ccc(S(=O)(=O)N2CCN(c3ccccc3OC)CC2)cc1-c1noc(C)n1 returned PINK1 expr mod 3%.
Screening CCc1ccc(-c2nc(CN3CCC(C(=O)N4CCN(c5ccccn5)CC4)CC3)c(C)o2)cc1 returned KB-V1 cytotox inactive, KB-3-1 tox inconclusive, SW480 rerep 4% and MCF10A rereplic inconclusive.
Screening Cc1ccc(SCc2cc(=O)[nH]c(Nc3nc(C)c4ccccc4n3)n2)cc1 returned PINK1 expr mod 5%, KB-V1 cytotox 9.2µM*, KB-3-1 tox inactive, SW480 rerep -5% and MCF10A rereplic 8%.
For CCOCCn1c(SCc2ccc(F)cc2)nc2c1c(=O)[nH]c(=O)n2C the results were PINK1 expr mod 1%, KB-V1 cytotox inactive, KB-3-1 tox inactive, SW480 rerep -8% and MCF10A rereplic 1%.
Screening CCNC(=O)C(=O)Nc1ccc2c(c1)N(S(=O)(=O)c1cccs1)CCC2 returned PINK1 expr mod 13%, KB-V1 cytotox inconclusive, KB-3-1 tox inactive, SW480 rerep inconclusive and MCF10A rereplic 29%.
`COc1ccc(S(=O)(=O)N2CCC3CC2c2c(-c4ccc(C(F)(F)F)cc4)cccc23)cc1` (stereo not drawn) gave PINK1 expr mod 4%, KB-V1 cytotox inactive and KB-3-1 tox inactive.
CC[n+]1c(/C=C/N(C)c2ccccc2)oc2ccc(F)cc21 was read as PINK1 expr mod 1%, KB-V1 cytotox inactive, KB-3-1 tox 5.8µM*, SW480 rerep inconclusive and MCF10A rereplic inconclusive.
`COc1ccc(CCNC(=O)C2CCN(S(=O)(=O)N3CC(C)CC(C)C3)CC2)cc1OC` (stereo not drawn) gave PINK1 expr mod 2%[38.3 µM], KB-V1 cytotox 21µM*, KB-3-1 tox inactive, SW480 rerep 5% and MCF10A rereplic 5%.
COc1cc(CN(C)Cc2cc(=O)n3ccsc3n2)ccc1OC(F)F was read as PINK1 expr mod -1%, KB-V1 cytotox 13µM*, KB-3-1 tox inactive, SW480 rerep inconclusive and MCF10A rereplic -4%.
Screening CCCOc1ccc(C2C(=O)N(C3CCCCCC3)CC(=O)N2CCCOCC)cc1OC (stereo not drawn) returned PINK1 expr mod 1%.
`COc1ccc(/C=N\NC(=O)c2ccccc2Cl)cc1COc1c(F)c(F)c(F)c(F)c1F` gave PINK1 expr mod 3%, KB-V1 cytotox inactive, KB-3-1 tox inconclusive, SW480 rerep inconclusive and MCF10A rereplic 9.2µM*.
CC(=O)c1ccc(N2CCN(C(=O)CCc3nnc4n(C)c(=O)c5sccc5n34)CC2)cc1 was read as PINK1 expr mod 3%, KB-V1 cytotox inconclusive and KB-3-1 tox inactive.
